Laboratory results as given in PubChem BioAssay (NCATS).
Records with an inconclusive call do not appear. Activity calls are given as the source filed them. Calls follow the shape of the dose curve; as a rule, active = well fitted curve in the direction sought with a large enough effect; inconclusive = small, poorly fitted or top-dose-only effect, or another doubt; inactive = no such curve, though single readings can be large; an effect the other way counts as inactive or inconclusive.

Tests used:
[1] = BET inhibitor-based combinations targeting novel dependencies in MECOM-rearranged (r) AML: SET-2 cell line (AID 2202231); settings: SET-2 AML cells viability, CellTiter-Glo luminescence, 48 h; viability: stronger effect = lower value, concentration not given here; also: nearly all actives have a fitted effect of over 35% in size; also: potency is read from the fitted curve at half-maximal effect;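 as to viability: plate controls were DMSO treated cells for no effect and wells without cells for full effect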
How it was run: (§1)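 Each compound was tested at eleven concentrations on cells seeded at 500/well. After two days' incubation, ATP-based luminescence reported viability; responses relative to DMSO and blank wells yielded AUC and cell-line-centred Z-AUC.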

[2] = BET inhibitor-based combinations targeting novel dependencies in MECOM-rearranged (r) AML: OCI-AML3 cell line (AID 2202232); settings: CellTiter-Glo luminescence, 48 h; Potency: OCI-AML3 viability; series mostly up to 46 µM; also: nearly all actives have a fitted effect of over 35% in size; also: potency is read from the fitted curve at half-maximal effect
How it was run: as §1

[3] = BET inhibitor-based combinations targeting novel dependencies in MECOM-rearranged (r) AML: MV-4-11 cell line (AID 2202233); settings: MV-4-11 AML viability, CellTiter-Glo luminescence, 48 h; series mostly up to 46 µM; also: nearly all actives have a fitted effect of over 45% in size; also: potency is read from the fitted curve at half-maximal effect
How it was run: (§2)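 First, 500 cells per well were seeded; next, drugs were pinned as 11-point doses; then plates sat 48 hr in the incubator; finally CellTiter-Glo was added and luminescence read, with AUC and Z-AUC computed.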

[4] = BET inhibitor-based combinations targeting novel dependencies in MECOM-rearranged (r) AML: UCSD-AML1 cell line (AID 2202235); settings: UCSD-AML1 AML cells viability, CellTiter-Glo, 48 h; series mostly up to 46 µM; also: nearly all actives have a fitted effect of over 40% in size; also: potency is read from the fitted curve at half-maximal effect
How it was run: as §2

[5] = BET inhibitor-based combinations targeting novel dependencies in MECOM-rearranged (r) AML: AML-191 cell line (AID 2202236; also: nearly all actives have a fitted effect of over 35% in size; also: potency is read from the fitted curve at half-maximal effect); settings: AML-191 viability, CellTiter-Glo luminescence, 48 h; series mostly up to 46 µM
How it was run: as §1

[6] = BET inhibitor-based combinations targeting novel dependencies in MECOM-rearranged (r) AML: AML-194 cell line (AID 2202237; also: nearly all actives have a fitted effect of over 40% in size; also: potency is read from the fitted curve at half-maximal effect); settings: AML-194 (MECOM-r AML) viability, CellTiter-Glo, 48 h; series mostly up to 46 µM
How it was run: as §1

[7] = target: Aldehyde dehydrogenase, mitochondrial (Homo sapiens) (UniProt P05091); experiment: qHTS for Inhibitors of the Aldehyde Dehydrogenase Family (ALDH2) Primary screen (AID 2061308); settings: ALDH2 enzyme inhibition qHTS, 1536-well; series mostly up to 56 µM;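 also: plate controls were vehicle for no effect and reference inhibitor for full effect; nearly all actives have a fitted effect of over 55% in size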
[8] = target: Retinaldehyde dehydrogenase 3 (Homo sapiens) (UniProt P47895); experiment: qHTS for Inhibitors of the Aldehyde Dehydrogenase Family (ALDH1A3) Primary screen (AID 2061315); settings: ALDH inhibition qHTS; series mostly up to 56 µM;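 also: plate controls were DMSO vehicle for no effect and reference inhibitor for full effect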
[9] = BET inhibitor-based combinations targeting novel dependencies in MECOM-rearranged (r) AML: HNT-34 cell line (AID 2202234); settings: HNT-34 AML viability, CellTiter-Glo luminescence, 48 h; series mostly up to 46 µM; also: nearly all actives have a fitted effect of over 35% in size; also: potency is read from the fitted curve at half-maximal effect
How it was run: as §2

[10] = target: Retinaldehyde dehydrogenase 3 (Homo sapiens) (UniProt P47895); experiment: qHTS for Inhibitors of the Aldehyde Dehydrogenase Family (ALDH1A3) Confirmatory screens (AID 2061311); settings: ALDH inhibition qHTS; series mostly up to 46 µM; also: potency is read from the fitted curve at half-maximal effect; nearly all actives have a fitted effect of over 60% in size
[11] = target: Retinal dehydrogenase 2 (Homo sapiens) (UniProt O94788); experiment: qHTS for Inhibitors of the Aldehyde Dehydrogenase Family (ALDH1A2) Confirmation screens (AID 2061314); settings: ALDH1A2 enzyme inhibition qHTS confirmation; series mostly up to 45.9 µM; also: potency is read from the fitted curve at half-maximal effect; nearly all actives have a fitted effect of over 65% in size
[12] = target: Aldehyde dehydrogenase 1A1 (Homo sapiens) (UniProt P00352); experiment: qHTS for Inhibitors of the Aldehyde Dehydrogenase Family (ALDH1A1) Confirmatory screens (AID 2061316); settings: ALDH inhibition qHTS; series mostly up to 47.3 µM; also: potency is read from the fitted curve at half-maximal effect; nearly all actives have a fitted effect of over 65% in size

C/C1=C/C[C@@H](/C(C)=C/c2csc(C)n2)OC(=O)C[C@H](O)C(C)(C)C(=O)[C@H](C)[C@@H](O)[C@@H](C)CCC1
active: Potency [1] 0.0934 µM | Potency [2] 0.059 µM | Potency [3] 0.148 µM | Potency [4] 0.118 µM | Potency [5] 0.0833 µM | Potency [6] 0.0934 µM

CC(C)CCn1c(CN2CCN(C(=O)C3CC3)CC2)nc2c1c(=O)n(C)c(=O)n2C
inactive: Potency [7] | Potency [8]

O=C(O)c1ccc(O)c2ncc(N3CCCNCC3)cc12
inactive: Potency [8]

Nc1ncnc2c1ncn2[C@@H]1O[C@@H]2COP(O)(=S)O[C@H]2[C@H]1O (some centres not stated)
inactive: activity change, negative = inhibition [7] 4.01% [at 11.2 µM] | activity change, negative = inhibition [8] 2.78% [at 11.2 µM]

CC1=C(C(=O)Nc2nncs2)C(c2nn(C)cc2Cl)N=C(Nc2nc3ccccc3o2)N1 (configuration not stated)
inactive: Potency [7] | Potency [8]

C[C@@H]1CC[C@@]2(OC1)O[C@H]1C[C@H]3[C@@H]4CC=C5C[C@@H](O[C@@H]6O[C@H](CO)[C@@H](O[C@@H]7O[C@@H](C)[C@H](O)[C@@H](O)[C@H]7O)[C@H](O)[C@H]6O[C@@H]6O[C@@H](C)[C@H](O)[C@@H](O)[C@H]6O)CC[C@]5(C)[C@H]4CC[C@]3(C)[C@H]1[C@@H]2C
active: Potency [1] 8.33 µM | Potency [2] 7.42 µM | Potency [9] 5.25 µM

Cc1cc(SCc2sc(-c3ccc(C(F)(F)F)c(F)c3)nc2C)ccc1OCC(=O)O
inactive: Potency [7] | Potency [8] | Potency [4] | Potency [5] | Potency [6]
active: Potency [3] 18.6 µM

[Cl][Pt].[NH2-].[NH2-].c1ccncc1
active: Potency [10] 11.3 µM | Potency [11] 17.9 µM | Potency [12] 7.12 µM

S=P(c1ccccc1)(c1ccccc1)c1c(-c2ccccc2)[nH]c2ccccc12
inactive: Potency [8]

COc1cc2cc(c1Cl)N(C)C(=O)C[C@H](OC(=O)C(C)C)[C@]1(C)O[C@@H]1[C@H](C)[C@@H]1C[C@@](O)(NC(=O)O1)[C@H](OC)/C=C/C=C(\C)C2
active: Potency [1] 0.0021 µM
inactive: Potency [2] | Potency [3] | Potency [9] | Potency [4] | Potency [6]

COC[C@H]1OC(=O)c2coc3c2[C@@]1(C)C1=C(C3=O)[C@@H]2CC[C@H](O)[C@@]2(C)C[C@H]1OC(C)=O
active: Potency [1] 18.6 µM | Potency [2] 10.5 µM | Potency [3] 5.9 µM | Potency [9] 5.25 µM | Potency [4] 1.66 µM | Potency [5] 7.42 µM | Potency [6] 8.33 µM

COc1cc2c(cc1F)C(c1ccccc1Cl)=Nc1c(n[nH]c1C)N2
active: Potency [1] 13.2 µM | Potency [2] 3.72 µM | Potency [3] 1.86 µM | Potency [6] 2.35 µM

C=C[C@H]1CN2CCC1C[C@@H]2[C@@H](O)c1ccnc2ccccc12 (some centres not stated)
active: Potency [3] 5.9 µM
inactive: viability [1] 98.5% | Potency [2] | Potency [9] | Potency [4] | Potency [5]

COc1cccc(CNc2ccc(C(=O)Nc3nccs3)cc2)c1O
inactive: Potency [7] | Potency [8]

CC1(C)CC(O)CC(C)(C)N1O
inactive: viability [1] 115% | Potency [2] | Potency [3] | Potency [9] | Potency [5] | Potency [6]
